Screens from PubChem BioAssay.
Sampled rows, rich in hits. Any-hit rate of the full collection: about 3.8%.
A1 inh – inhibitors of the anti-apoptotic protein A1, read as caspase activation; MEF A1-2A-BIM cells, Caspase-Glo 3/7 luminescence, 3 h; percent of clofoctol response, vehicle zero; caspase activation, % (test concentration not listed); 0.066% of 330,000 active; AID 2462;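 active means over half of replicate activation scores above 10%, or exactly half above 10 with the replicate mean above 10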
Mdm2 MdmX PPI – inhibitors of human Mdm2/MdmX interaction. O15151+Q00987. SaOS-2 split-luciferase Mdm2/MdmX complementation, luminescence. inhibition, % at 8 µM. 3% of 330,000 active. AID 485346;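 active means inhibition of at least 50% at 8 µM in the primary screen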
697 NFkB inh – inhibitors of the PMA/ionomycin-induced NF-kB reporter in 697 B cells. 697 B-cell NF-kB luciferase reporter, 16 h. inhibition, % at 4 µM. 0.33% of 330,000 active. AID 435022; in the data active means inhibition above about 35%
NTR1 agonist – activates human neurotensin receptor 1; NTR1-U2OS beta-arrestin-GFP spot imaging, agonist mode; activation, % at 20 µM; 0.17% of 330,000 active;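 active means activation at or above 40% of the spot to cytoplasm intensity ratio, with at least 20 cells analyzed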;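 further: 0% = DMSO without peptide and 100% = 100 nM NTR1 peptide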
Target sequence (P30989 whole entry, looked up): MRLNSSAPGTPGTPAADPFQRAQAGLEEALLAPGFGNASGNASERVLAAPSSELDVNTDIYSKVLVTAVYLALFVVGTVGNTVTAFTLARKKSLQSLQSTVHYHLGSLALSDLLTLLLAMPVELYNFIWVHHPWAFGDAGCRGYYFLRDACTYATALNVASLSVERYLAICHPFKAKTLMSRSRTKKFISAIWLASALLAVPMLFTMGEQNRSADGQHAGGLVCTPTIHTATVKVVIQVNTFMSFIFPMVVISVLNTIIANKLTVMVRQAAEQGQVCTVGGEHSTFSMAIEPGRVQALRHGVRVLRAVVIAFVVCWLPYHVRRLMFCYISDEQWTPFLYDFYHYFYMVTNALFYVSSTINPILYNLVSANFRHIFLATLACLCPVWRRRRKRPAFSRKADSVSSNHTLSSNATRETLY
Jurkat NFkB inh – inhibitors of the PMA/ionomycin-induced NF-kB reporter in Jurkat cells; PMA/ionomycin-induced NF-kB luciferase reporter, luminescence; inhibition, % at 4 µM; 0.53% of 330,000 active; in the data active means inhibition above about 50%
Beta cell apopt – blocks beta cell apoptosis | INS-1E cytokine-induced death, ATP luminescence, 48 h; percent of positive-control rescue, neutral wells zero | AID 435005 | protection from apoptosis, % (concentration not given with the values) | 0.8% of 300,000 active;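 active means Every replicate reaches about 75%, or at least half do and their mean reaches it too, limit read from the data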;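 further: 0% = cytokine-treated negative control wells and 100% = positive control rescue; higher means more ATP so stronger rescue from cytokine killing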
Mdm2 MdmX conf – human Mdm2/MdmX binding inhibition, confirmed. shares compounds with Mdm2 MdmX PPI. luminescent assay. inhibition, % at 8 µM. 55% of 10,000 active. AID 489028; in the data active means inhibition above about 40%
Full FLuc ctr – counter-screen for Mdm2/MdmX inhibitors: full-length luciferase. shares compounds with Mdm2 MdmX PPI. SaOS-2 full-length luciferase counterscreen, luminescence. inhibition, % at 8 µM. 77% of 6,200 active. AID 504607;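 active means mean inhibition at 8 µM reaching about 37%, which flags the compound as non-specific, limit read from the data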;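 further: p53-null SaOS-2 cells with luciferase driven by a doxycycline-inducible promoter; compound on cells about two nights before reading with doxycycline added after day one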
Numbers without * were called inactive; / = not tested or not shown.

SMILES	A1 inh	Mdm2 MdmX PPI	697 NFkB inh	NTR1 agonist	Jurkat NFkB inh	Beta cell apopt	Mdm2 MdmX conf	Full FLuc ctr
Clc1ccc2ncc(-c3nnnn3-c3ccccc3)c(-c3ccccc3)c2c1	0.2	56.0*	14.2	9.6	8.4	7.0	39.3	43.1*
COc1ccc(-n2c(C)cc(C(=O)CCl)c2C)cc1	2.8	100.3*	15.1	16.5	6.5	37.6	61.2*	49.2*
CN1CCN(c2ccc(S(=O)(=O)N3CCOCC3)cc2NC(=O)CSCc2ccccc2)CC1	2.4	-12.5	16.7	-0.4	-18.2	0.7	/	/
CC(C)c1ccc(S(=O)(=O)NC2CCS(=O)(=O)C2)cc1 (centres undefined)	0.0	12.0	-1.6	0.2	6.4	1.5	/	/
CC1CCN(S(=O)(=O)c2ccc(NC(=S)NC(=O)c3ccc(Cl)cc3)cc2)CC1	-0.6	53.5*	-10.9	7.2	13.2	7.1	36.2	71.9*
O=C1/C(=C/c2ccccc2)SC(=S)N1CCCC(=O)N1CCCCC1CCO (centres undefined)	-0.6	85.1*	-18.1	4.9	12.4	-59.2	57.1*	36.7*
Cc1ccc(OCC(=O)NCCNC(=O)c2ccccn2)cc1	0.6	1.7	10.3	-1.2	1.7	2.9	/	/
COc1ccccc1-c1noc(Cn2cc(S(=O)(=O)N3CCCC3)ccc2=O)n1	0.7	-46.0	-16.7	-2.4	-13.2	-2.4	/	/
O=C(Nc1ccc(Cl)c(Cl)c1)Nc1nnc(CSc2ccccc2)s1	0.5	94.8*	-44.6	13.2	23.5	99.6*	77.2*	49.6*
Cc1ccc(-c2csc(NC(=O)c3cc([N+](=O)[O-])ccc3N3CCOCC3)n2)cc1	-0.4	28.8	-3.2	2.8	-2.3	7.7	/	/
O=C(COC(=O)C1CCN(C(=O)c2ccc(Cl)cc2)CC1)Nc1ccccc1F	-1.4	-9.9	7.4	-0.7	4.9	-2.8	/	/
CCN(CC)CCNC(=O)c1ccc(NC(=O)c2cn(-c3ccccc3)nc2-c2cccs2)cc1	0.1	98.2*	-3.8	5.9	-29.2	78.5*	63.7*	52.7*
CCc1ccccc1OCC(=O)Nc1cc(S(=O)(=O)N2CCOCC2)ccc1N1CCCCC1	/	51.8*	-15.3	3.4	9.6	/	41.0*	82.6*
COc1cc(NC(=S)N2CCN(S(=O)(=O)c3ccccc3)CC2)cc(OC)c1	-0.7	19.0	-7.8	0.0	-6.8	1.3	/	/
Cc1ccccc1C1C(C#N)=C2NC(=O)c3c(sc4c3CCCCC4)N2C2=C1C(=O)CC(C)(C)C2 (centres undefined)	-1.0	81.7*	-35.5	4.5	-4.3	0.0	63.4*	37.9*
COc1ccc(NC(=O)Cc2ccc(Cl)c(Cl)c2)cn1	-0.2	6.4	-5.3	0.6	2.5	3.0	/	/
COC(=O)N(C)c1nc2ccccc2s1	-4.6	-14.9	-10.6	5.8	-22.4	2.0	/	/
COc1cc(Nc2nc(-c3ccccc3)c3cc(C)ccc3n2)cc(OC)c1OC	0.7	56.2*	6.6	10.3	7.1	6.6	23.6	/
CCCOc1ccc(C(=O)C(CN2CCOCC2)c2ccccc2)cc1 (centres undefined)	0.0	91.3*	-8.3	0.2	7.6	79.0*	84.5*	25.6
CC1CCCC(NC(=O)COC(=O)c2cccnc2Cl)C1C (centres undefined)	0.2	12.6	12.7	-2.8	2.0	-9.4	/	/
Cc1ccc(-c2nc(NCCCO)c3ccccc3n2)cc1	0.2	-14.4	-4.9	5.4	-11.0	10.5	/	/
CN(C)CCn1cnc2c(c1=N)C(c1ccccc1)c1ccc3ccccc3c1O2 (centres undefined)	-0.2	98.0*	-19.4	6.6	18.3	21.2	70.8*	40.4*
N#Cc1sc2nccc(Nc3ccccc3)c2c1N	0.2	92.4*	-18.5	1.7	32.8	-16.1	78.3*	48.7*
CN1CCN(c2ccc(NC(=O)c3cc4ccccc4o3)cc2)CC1	-0.1	-98.7	-103.8	-1.0	-130.8	1.9	/	/
O=C(Oc1ccccc1C(=S)N1CCOCC1)c1ccc([N+](=O)[O-])cc1[N+](=O)[O-]	0.4	-4.6	9.0	10.5	15.7	0.4	/	/
SMILES	A1 inh	Mdm2 MdmX PPI	697 NFkB inh	NTR1 agonist	Jurkat NFkB inh	Beta cell apopt	Mdm2 MdmX conf	Full FLuc ctr
CN1CCN(c2ccc(NC(=O)c3ccc(Oc4ccccc4)cc3)cc2)CC1	-0.1	16.6	-2.2	0.5	-14.5	2.8	/	/
O=C(c1cccc(COc2cccc3ccccc23)c1)N1CCCC1	-0.4	50.1*	-115.5	3.6	-17.2	-5.2	23.6	/
CCOC(=O)C1(C)NC(c2cccc(C)c2)C2C(=O)N(c3ccccc3)C(=O)C21 (centres undefined)	0.7	-5.6	1.9	-0.7	-5.6	2.8	/	/
O=C(Nc1ccc(O)c(-c2nc3ccccc3s2)c1)C1=COCCO1	-0.4	-8.5	-3.1	11.3	10.7	7.2	/	/
COc1ccc(C2=Nn3c(nnc3-c3ccccc3F)SC2)cc1OC1CCOC1 (centres undefined)	-1.0	70.1*	-14.2	0.3	-19.4	10.3	63.5*	33.4
Cc1noc(C)c1CSc1nnc2n(-c3ccccc3)c(=O)c3ccccc3n12	0.9	2.0	22.5	-1.2	-1.1	-2.1	/	/
CCN(CC)CCNC(=O)c1ccc(NC(=O)c2cn(-c3ccc(F)cc3)nc2-c2cccc(OC)c2)cc1	0.3	96.4*	6.3	9.7	-6.2	14.9	58.2*	27.9
O=C(c1ccccc1F)n1c2c(c3ccccc31)CCCC2	0.3	56.4*	-0.9	3.5	9.9	1.1	43.6*	56.2*
Brc1csc(/C=N/Nc2nc3ccccc3s2)c1	0.2	-225.7	-239.2	23.9	-139.9	16.5	/	/
COc1ccc(NC(=O)c2cc(C(=O)Nc3ccc(OC)cc3OC)cc([N+](=O)[O-])c2)c(OC)c1	1.5	-3.3	-4.8	0.1	-27.7	-3.0	/	/
Cc1cc(C)c(O)c(-c2cc(C(=O)Nc3ccc(S(=O)(=O)N4CCOCC4)cc3)[nH]n2)c1	2.2	69.4*	-24.8	26.4	15.3	/	43.0*	39.9*
Cc1ccccc1-c1nnc(SCC(=O)N(C)c2c(N)n(Cc3ccccc3)c(=O)[nH]c2=O)n1C	-0.6	10.6	11.3	-0.3	5.2	0.9	/	/
CC1CCN(CC(O)CN2c3ccccc3Sc3ccccc32)CC1 (centres undefined)	-0.1	53.9*	2.9	4.6	-6.0	-0.2	15.9	/
O=C(Nc1cccc(S(=O)(=O)NC2=NCCCCC2)c1)c1ccc(Cl)cc1	/	30.0	-44.9	0.0	19.8	/	/	/
O=C(CSc1nc2ccccc2s1)N/N=C/c1ccccc1C(=O)O	0.3	66.0*	-85.0	-0.3	-72.1	-7.4	81.8*	118.5*
COc1ccc(C(=O)NCc2ccncc2)cc1S(=O)(=O)NCc1ccc(Cl)cc1	1.6	-6.7	7.3	-0.6	12.9	-1.8	/	/
